CYP2C19 inh: blockers of cytochrome P450 2C19 activity – biochemical, luminescence, ADME assay, primary screen. P33261. CYP2C19 Supersomes, luciferin-H EGE luminescence, 30 min. inhibition, % at 5 µM. actives 21% (n = 96,000). AID 778, 2007;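 active = CYP2C19 inhibition above a set limit at 5 µM in the primary screen, cut at about 50% in these data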;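 also: plate controls were negative control wells for no effect and 2.5 mM tranylcypromine positive control for full effect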
CYP2C9 activ: human CYP2C9 activators, primary screen, biochemical, luminescence | actives 1.4% (n = 96,000) | activation factor at 5 µM | recombinant CYP2C9, luciferin-H conversion; hits give high values; factor 1 = untreated enzyme, 0 = blocked | AID 1024, 2008;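 active = activation factor of 2 or more for CYP2C9 at a 5 µM dose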;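 also: 0 = sulfaphenazole-blocked wells and 1 = vehicle-only wells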
PLK1 inh: human PLK1 kinase inhibitors, primary screen, biochemical, TR-FRET; Serine/threonine-protein kinase PLK1 (Homo sapiens), P53350; recombinant PLK1 kinase, TR-FRET peptide phosphorylation; inhibition, % at 10 µM; actives 0.53% (n = 97,000); AID 619, 2007;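 active = inhibition of 50% or more in the single-concentration screen; inactive = inhibition below 50%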;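 also: 0% = DMSO max control and 100% = H-89 dihydrochloride min control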
Target sequence (P53350 whole entry, looked up): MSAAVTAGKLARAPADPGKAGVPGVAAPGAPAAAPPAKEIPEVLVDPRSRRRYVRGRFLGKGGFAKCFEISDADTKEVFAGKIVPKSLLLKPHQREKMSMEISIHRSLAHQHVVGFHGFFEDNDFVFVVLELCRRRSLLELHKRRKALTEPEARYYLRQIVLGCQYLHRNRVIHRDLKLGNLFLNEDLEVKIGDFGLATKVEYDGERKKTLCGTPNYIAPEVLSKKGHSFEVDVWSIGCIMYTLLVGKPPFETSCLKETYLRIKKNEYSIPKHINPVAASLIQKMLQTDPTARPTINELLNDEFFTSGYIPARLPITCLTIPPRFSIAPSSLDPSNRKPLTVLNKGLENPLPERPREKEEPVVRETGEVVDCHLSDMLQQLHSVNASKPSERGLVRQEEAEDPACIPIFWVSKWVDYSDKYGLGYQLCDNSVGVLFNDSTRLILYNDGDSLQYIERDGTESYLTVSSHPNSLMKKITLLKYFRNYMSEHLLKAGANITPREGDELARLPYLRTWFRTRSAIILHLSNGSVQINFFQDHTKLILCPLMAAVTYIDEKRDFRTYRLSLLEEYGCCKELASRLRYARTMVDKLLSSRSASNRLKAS
CYP2C9 inh: blockers of cytochrome P450 2C9 activity – biochemical, luminescence, ADME assay, primary screen. actives 20% (n = 96,000). CYP2C9 Supersomes, luciferin-H conversion. AID 777, 2007. P11712. inhibition, % at 5 µM;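 active = blocking of liver enzyme CYP2C9 beyond about 50% at 5 µM, limit read from the data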
PLK1 PBD inh: Plk1 polo box domain binding inhibitors, primary screen, biochemical, fluorescence polarization. Serine/threonine-protein kinase PLK1 (Homo sapiens), P53350. Plk1 PBD phosphopeptide binding. inhibition, %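 (tested at about 20 µM)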. actives 0.13% (n = 97,000). AID 693, 2007; in the data active = inhibition above about 34%, passing the limit was not always enough
CYP2C19 act: human CYP2C19 activators, primary screen, biochemical, luminescence. 96,000 tested, under 10 active. Cytochrome P450 2C19 (Homo sapiens), P33261. activation factor at 5 µM. recombinant CYP2C19, luciferin-H EGE luminescence; hits give high values; 0 = fully inhibited enzyme, 1 = untreated enzyme;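 active = activation factor of at least 2 at 5 µM in the primary screen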;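 also: 0 = wells with 2.5 mM tranylcypromine and 1 = vehicle-only wells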
* = called active by the depositor. Compounds with a hit are over-represented: about 28% of the library has one in this group of screens.

`COc1cc(S(=O)(=O)NCCN2CCOCC2)c(OC)cc1Cl` gave CYP2C19 inh 65*, CYP2C9 activ 0.9, PLK1 inh -15, CYP2C9 inh 12, PLK1 PBD inh 3 and CYP2C19 act 0.4.
`CCCCn1c(=O)n(CC(=O)Nc2ccc(OC)c(Cl)c2)c(=O)c2c1nc(CO)n2CCC` gave CYP2C19 inh 79*, CYP2C9 activ 0.1, PLK1 inh -6, CYP2C9 inh 90*, PLK1 PBD inh -45 and CYP2C19 act 0.2.
CCOC(=O)CSc1nnc(CNc2cccc(Cl)c2)n1-c1ccccc1 was read as CYP2C19 inh 56*, CYP2C9 activ 0.7, PLK1 inh -18, CYP2C9 inh 27, PLK1 PBD inh 17 and CYP2C19 act 0.4.
CC(=O)c1ccccc1OCCn1nnc(-c2ccc(C)cc2)n1 was read as PLK1 inh -9 and PLK1 PBD inh -10.
CCOC(=O)Cn1nnnc1CN(Cc1cccs1)Cc1cc2cc(C)ccc2[nH]c1=O was read as CYP2C19 inh 65*, CYP2C9 activ 0.7, PLK1 inh -5, CYP2C9 inh 32, PLK1 PBD inh -13 and CYP2C19 act 0.3.
For O=C(c1cc2ccccc2oc1=O)N1CCN(c2ccccn2)CC1 the results were CYP2C19 inh 77*, CYP2C9 activ 0.9, PLK1 inh 5, CYP2C9 inh 9, PLK1 PBD inh -8 and CYP2C19 act 0.2.
`COC1(OC)C(/C=C/c2ccc(Cl)cc2)C(C#N)(C#N)C1(OC)OC` (stereo not given) gave PLK1 inh -7 and PLK1 PBD inh -2.
Screening Cn1cnnc1SCc1ccc(C(=O)n2ncc(C#N)c2N)cc1 returned CYP2C19 inh -3, CYP2C9 activ 1, CYP2C9 inh -5 and CYP2C19 act 1.
For CC(C)=CC(=O)Nc1nnc(C(C)C)s1 the results were CYP2C19 inh 0, CYP2C9 activ 1, PLK1 inh -6, CYP2C9 inh 4, PLK1 PBD inh -6 and CYP2C19 act 1.
`O=C(c1ccco1)N1CCN=C1SCc1ccccc1Cl` gave CYP2C19 inh 21, CYP2C9 activ 2.6*, PLK1 inh -7, CYP2C9 inh -155, PLK1 PBD inh -11 and CYP2C19 act 0.8.
Screening C=CCN(CC=C)S(=O)(=O)c1ccc2nsnc2c1 returned CYP2C19 inh 49, CYP2C9 activ 1, CYP2C9 inh 4 and CYP2C19 act 0.5.
For Fc1ccccc1COc1ccc(Br)cc1CNCc1ccncc1 the results were CYP2C19 inh 99*, CYP2C9 activ 0.2, PLK1 inh -8, CYP2C9 inh 84*, PLK1 PBD inh 1 and CYP2C19 act 0.
CC(=O)Nc1ccc(-c2csc(NCc3ccco3)n2)cc1 was read as PLK1 inh -6 and PLK1 PBD inh 9.
Cc1ccc(C(=O)Nc2nc(C)c(C)s2)o1 was read as CYP2C19 inh 29, CYP2C9 activ 0.7, PLK1 inh 0, CYP2C9 inh 32, PLK1 PBD inh 25 and CYP2C19 act 0.7.
CCc1c(C)sc(NC(=O)c2cc(C)on2)c1C#N was read as CYP2C19 inh -15, CYP2C9 activ 1, PLK1 inh -10, CYP2C9 inh 4, PLK1 PBD inh 3 and CYP2C19 act 1.2.
Screening Cc1cccc(C)c1NC(=O)C(NC(=O)c1ccccn1)c1ccc([N+](=O)[O-])cc1 (stereo not given) returned CYP2C19 inh 2, CYP2C9 activ 1.1, PLK1 inh -11, CYP2C9 inh -13, PLK1 PBD inh -6 and CYP2C19 act 1.
For CC(C)(C)C(=O)[C@@H]1[C@@H]2C(=O)N(c3ccc4c(c3)OCCO4)C(=O)[C@@H]2C2c3ccccc3C=CN21 (stereo not given in full) the results were CYP2C19 inh 57*, CYP2C9 activ 0.4, PLK1 inh -1, CYP2C9 inh 57*, PLK1 PBD inh -13 and CYP2C19 act 0.4.
Screening CC1CCCC(C)N1C(=O)CSc1nnc(C2CCCCC2)o1 (stereo not given) returned CYP2C19 inh 59*, CYP2C9 activ 0.9, CYP2C9 inh 12 and CYP2C19 act 0.4.
Screening CCN1CCCC1CNC(=O)CN1C(=O)COc2ccc(C)cc21 (stereo not given) returned CYP2C19 inh -1, CYP2C9 activ 1, CYP2C9 inh -2 and CYP2C19 act 1.
Screening O=C(CSCCO)Nc1ccc(C2CCCCC2)cc1 returned CYP2C19 inh 10, CYP2C9 activ 1.1, CYP2C9 inh -8 and CYP2C19 act 0.9.
`c1ccc(COc2ccc(OCCCn3cncn3)cc2)cc1` gave CYP2C19 inh 94*, CYP2C9 activ 0, PLK1 inh -8, CYP2C9 inh 96*, PLK1 PBD inh 2 and CYP2C19 act 0.1.
CCOC(=O)C1CSC(CC(=O)Nc2ccc(Cl)c(Cl)c2)C(=O)N1 (stereo not given) was read as CYP2C19 inh 18, CYP2C9 activ 1.4, PLK1 inh -2, CYP2C9 inh -37, PLK1 PBD inh 3 and CYP2C19 act 0.8.
`CCCCCC(=O)Nc1ccc(N2CCN(CC)CC2)c(Cl)c1` gave CYP2C19 inh 13, CYP2C9 activ 0.3, CYP2C9 inh 67* and CYP2C19 act 0.9.
`CC1CCN(CC(=O)Nc2ccccc2C#N)CC1` gave CYP2C19 inh 75*, CYP2C9 activ 0.7, PLK1 inh -8, CYP2C9 inh 31, PLK1 PBD inh -21 and CYP2C19 act 0.2.
`O=C(CSc1c[nH]c2ccccc12)N1CCCc2ccccc21` gave CYP2C19 inh 50, CYP2C9 activ 0.6, PLK1 inh -10, CYP2C9 inh 44, PLK1 PBD inh -4 and CYP2C19 act 0.5.
`Cc1ccc(C(C)NC(=O)c2cc(C)oc2C)cc1` (stereo not given) gave CYP2C19 inh 77*, CYP2C9 activ 0.5, PLK1 inh -12, CYP2C9 inh 49, PLK1 PBD inh 4 and CYP2C19 act 0.2.
